This passage reports Percent Effect results from ChEMBL document CHEMBL3988442, “University of Dundee, Small-Polar-MMV Screening Library” (2021).

Molecules are shown by their SMILES.

The assay concerns the target AMP-activated protein kinase, AMPK (Homo sapiens) (UniProt P54646+O43741+P54619+Q9UGJ0+Q9Y478+Q13131+Q9UGI9). The assay can be described thus: AMP-dependent Kinase enzyme assay. An in vitro enzyme assay that detects ADP turnover that is directly proportional to AMPK activity. This uses naive AMPK that is activated during the assay with MK-8722. The class given is functional. On the set-up: scale not given: direction of the effect not stated beside the values. The conditions noted are these: 30 µM.
Consider `COc1ccc(NC(=O)CCN2CC=C(c3cnn(C)c3)CC2)cc1Cl`, for which the Percent Effect is 12.5%. Take `O=C(NCCOc1cccc(Cl)c1Cl)N1CCC2(CC1)OCCO2`: the Percent Effect is 1.62%. Next, `CC(C)(C)c1cc(=O)[nH]c(C2(N)CCCC2)n1`: 3.52%; `CCc1cccc(NC(=O)CCN2CC=C(c3cnn(C)c3)CC2)c1`: 11.6%.

Consider `CC(C)[C@@H]1CN(C(=O)C2(c3ccccc3)CCN(C)CC2)C[C@H]1C(=O)O`, for which the Percent Effect came to 3.48%.

Consider `O=C(O)[C@H]1CN(Cc2ccccc2)C[C@@H]1C(=O)c1ccccc1`, for which the Percent Effect is 12.8%. Next, `NC1(c2nc(C(F)(F)F)cc(=O)[nH]2)CCCC1`: -4.13%; `CC(Cc1cccc(F)c1)NCc1cnc(N2CCN(C)CC2)nc1` (centres undefined): 8.49%. The result for `Cc1nc(CC(=O)N2CCCC[C@H](N(C)C)C2)cs1` reads -2.31%; that for `NC1(c2nc(C(F)(F)F)cc(=O)[nH]2)CCCCC1`, -5.09%; that for `COc1ccc(CC(C)Nc2cccc(F)c2)cc1` (centres undefined), 4.95%. The result for `COc1ccc2ncn(Cc3ncc[nH]3)c(=O)c2c1` reads -1.95%; that for `Cc1nc(C(=O)N[C@H]2COC[C@@H]2N2CCCCC2)cs1`, 4.08%; that for `O=C1CC2(CCN(Cc3ccc(Cl)s3)C2)C(=O)N1` (centres undefined), 12.7%.

Take `CSc1nccc(N2CCC3(CCCN(CC4CC4)C3)C2)n1` (centres undefined): the Percent Effect turned out to be 2.58%.

Take `O=C(NC1CC1)[C@H]1CN(Cc2ccccc2)C[C@@H]1C(=O)c1ccccc1`: the Percent Effect amounted to 12.8%. The result for `O=C(C1CC1)N1CCc2c(ncnc2N2CCN3CCCC3C2)C1` (centres undefined) reads -5.38%; that for `O=C(N[C@H]1CN2CCC1CC2)c1cc(Cn2cnc3ccccc32)[nH]n1`, -6.79%; that for `COC(=O)N1C[C@H]2CC[C@@H]1CN(Cc1ccncc1)C2`, 0.146%.
